Laboratory results: PubChem BioAssay (NCATS)
Results filed as inconclusive are left out. A call without a number means that no potency is given here. The source made the active and inactive calls. Calls follow the shape of the dose curve; as a rule, active = well fitted cell-killing curve with a large enough effect; inconclusive = small, poorly fitted or top-dose-only effect; inactive = flat fitted curve, though single readings scatter.

Experiment: Cell Viability - LYMP2-018 (AID 985);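 also: compound exposure lasted 24 hr at 37 °C; nearly all actives have a fitted effect of over 50% in size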; also: potency is read from the fitted curve at half-maximal effect
Details: LYMP2-018 lymphoblastoid cells, viability (qHTS); series mostly up to 92.2 µM
How it was run: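 Human lymphoblastoid LYMP2-018 cells, 2500/well, settled 5 hr at 37 C then exposed to compound 24 hr at 37 C; intracellular ATP measured by CellTiter-Glo luminescence. AC50 from Hill-equation concentration-response fits.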

SMILES | Potency
COc1ccc(C(=O)c2ccccc2)c(O)c1 | inactive
COc1ccc(C(Cl)=C(c2ccc(OC)cc2)c2ccc(OC)cc2)cc1 | inactive
NC(=O)c1ccccc1O | inactive
CCCCC(CC)COC(=O)c1ccc(N(C)C)cc1 (configuration not stated) | inactive
CCOc1ccccc1C(N)=O | inactive
O=C(O)c1ccc(S(=O)(=O)N(Cl)Cl)cc1 | inactive
CCCN(CCC)S(=O)(=O)c1ccc(C(=O)O)cc1 | inactive
Oc1c(Cl)cc(Cl)c(Cl)c1Cc1c(O)c(Cl)cc(Cl)c1Cl | 25.1 µM (active)
OC[C@H]1O[C@@H]2O[C@H]3[C@H](O)[C@@H](O)[C@@H](O[C@H]4[C@H](O)[C@@H](O)[C@@H](O[C@H]5[C@H](O)[C@@H](O)[C@@H](O[C@H]6[C@H](O)[C@@H](O)[C@@H](O[C@H]7[C@H](O)[C@@H](O)[C@@H](O[C@H]8[C@H](O)[C@@H](O)[C@@H](O[C@H]1[C@H](O)[C@H]2O)O[C@@H]8CO)O[C@@H]7CO)O[C@@H]6CO)O[C@@H]5CO)O[C@@H]4CO)O[C@@H]3CO | inactive
NCCNc1cccc2ccccc12 | inactive
COc1cc([C@H]2Oc3cc([C@H]4Oc5cc(O)cc(O)c5C(=O)[C@@H]4O)ccc3O[C@@H]2CO)ccc1O | inactive
C/C=C/c1ccc(O)c(OC)c1 | inactive
CCOc1ccc(NC(C)=O)cc1 | inactive

Experiment: Cell Viability - LYMP2-020 (AID 986); also: nearly all actives have a fitted effect of over 55% in size; also: potency is read from the fitted curve at half-maximal effect
Details: series mostly up to 92.2 µM
How it was run: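 Human lymphoblastoid LYMP2-020 cells (2500/well) preincubated 5 h at 37 C, then treated 24 h at 37 C. Viability measured as intracellular ATP by CellTiter-Glo luminescence after 30 min at room temperature; AC50 from Hill fits.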

SMILES | Potency
COc1ccc(C(=O)c2ccccc2)c(O)c1 | inactive
COc1ccc(C(Cl)=C(c2ccc(OC)cc2)c2ccc(OC)cc2)cc1 | inactive
NC(=O)c1ccccc1O | inactive
CCCCC(CC)COC(=O)c1ccc(N(C)C)cc1 (configuration not stated) | inactive
CCOc1ccccc1C(N)=O | inactive
O=C(O)c1ccc(S(=O)(=O)N(Cl)Cl)cc1 | inactive
CCCN(CCC)S(=O)(=O)c1ccc(C(=O)O)cc1 | inactive
Oc1c(Cl)cc(Cl)c(Cl)c1Cc1c(O)c(Cl)cc(Cl)c1Cl | 15.8 µM (active)
OC[C@H]1O[C@@H]2O[C@H]3[C@H](O)[C@@H](O)[C@@H](O[C@H]4[C@H](O)[C@@H](O)[C@@H](O[C@H]5[C@H](O)[C@@H](O)[C@@H](O[C@H]6[C@H](O)[C@@H](O)[C@@H](O[C@H]7[C@H](O)[C@@H](O)[C@@H](O[C@H]8[C@H](O)[C@@H](O)[C@@H](O[C@H]1[C@H](O)[C@H]2O)O[C@@H]8CO)O[C@@H]7CO)O[C@@H]6CO)O[C@@H]5CO)O[C@@H]4CO)O[C@@H]3CO | inactive
C=C[C@H]1CN2CC[C@H]1C[C@@H]2[C@@H](O)c1ccnc2ccc(OC)cc12 | inactive
COc1cc([C@H]2Oc3cc([C@H]4Oc5cc(O)cc(O)c5C(=O)[C@@H]4O)ccc3O[C@@H]2CO)ccc1O | inactive
C/C=C/c1ccc(O)c(OC)c1 | inactive
CCOc1ccc(NC(C)=O)cc1 | inactive

Experiment: Cell Viability - LYMP2-022 (AID 987); also: nearly all actives have a fitted effect of over 55% in size
Details: LYMP2-022 lymphoblastoid cell viability; series mostly up to 92.2 µM
How it was run: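 LYMP2-022 lymphoblastoid cells (2500/well, complete medium) were treated with compounds for 24 hours at 37 C; intracellular ATP was then read by CellTiter-Glo luminescence after 30 min at room temperature. AC50 values were derived from Hill-equation fits.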

SMILES | outcome
COc1ccc(C(=O)c2ccccc2)c(O)c1 | inactive
COc1ccc(C(Cl)=C(c2ccc(OC)cc2)c2ccc(OC)cc2)cc1 | inactive
NC(=O)c1ccccc1O | inactive
CCCCC(CC)COC(=O)c1ccc(N(C)C)cc1 (configuration not stated) | inactive
CCOc1ccccc1C(N)=O | inactive
O=C(O)c1ccc(S(=O)(=O)N(Cl)Cl)cc1 | inactive
CCCN(CCC)S(=O)(=O)c1ccc(C(=O)O)cc1 | inactive
OC[C@H]1O[C@@H]2O[C@H]3[C@H](O)[C@@H](O)[C@@H](O[C@H]4[C@H](O)[C@@H](O)[C@@H](O[C@H]5[C@H](O)[C@@H](O)[C@@H](O[C@H]6[C@H](O)[C@@H](O)[C@@H](O[C@H]7[C@H](O)[C@@H](O)[C@@H](O[C@H]8[C@H](O)[C@@H](O)[C@@H](O[C@H]1[C@H](O)[C@H]2O)O[C@@H]8CO)O[C@@H]7CO)O[C@@H]6CO)O[C@@H]5CO)O[C@@H]4CO)O[C@@H]3CO | inactive
C=C[C@H]1CN2CC[C@H]1C[C@@H]2[C@@H](O)c1ccnc2ccc(OC)cc12 | inactive
COc1cc([C@H]2Oc3cc([C@H]4Oc5cc(O)cc(O)c5C(=O)[C@@H]4O)ccc3O[C@@H]2CO)ccc1O | inactive
C/C=C/c1ccc(O)c(OC)c1 | inactive
CCOc1ccc(NC(C)=O)cc1 | inactive

Experiment: Cell Viability - LYMP2-024 (AID 988); also: nearly all actives have a fitted effect of over 60% in size; also: potency is read from the fitted curve at half-maximal effect
Details: LYMP2-024 lymphoblastoid cell viability; series mostly up to 92.2 µM
How it was run: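 Human lymphoblastoid LYMP2-024 cells (2500/well) rested 5 hr, then treated with compound for 24 hr at 37 C in complete medium. Viability was measured as intracellular ATP by CellTiter-Glo luminescence. AC50 values came from Hill-equation fits.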

SMILES | Potency
COc1ccc(C(=O)c2ccccc2)c(O)c1 | inactive
COc1ccc(C(Cl)=C(c2ccc(OC)cc2)c2ccc(OC)cc2)cc1 | inactive
NC(=O)c1ccccc1O | inactive
CCCCC(CC)COC(=O)c1ccc(N(C)C)cc1 (configuration not stated) | inactive
CCOc1ccccc1C(N)=O | inactive
O=C(O)c1ccc(S(=O)(=O)N(Cl)Cl)cc1 | inactive
CCCN(CCC)S(=O)(=O)c1ccc(C(=O)O)cc1 | inactive
Oc1c(Cl)cc(Cl)c(Cl)c1Cc1c(O)c(Cl)cc(Cl)c1Cl | 39.8 µM (active)
OC[C@H]1O[C@@H]2O[C@H]3[C@H](O)[C@@H](O)[C@@H](O[C@H]4[C@H](O)[C@@H](O)[C@@H](O[C@H]5[C@H](O)[C@@H](O)[C@@H](O[C@H]6[C@H](O)[C@@H](O)[C@@H](O[C@H]7[C@H](O)[C@@H](O)[C@@H](O[C@H]8[C@H](O)[C@@H](O)[C@@H](O[C@H]1[C@H](O)[C@H]2O)O[C@@H]8CO)O[C@@H]7CO)O[C@@H]6CO)O[C@@H]5CO)O[C@@H]4CO)O[C@@H]3CO | inactive
NCCNc1cccc2ccccc12 | inactive
C=C[C@H]1CN2CC[C@H]1C[C@@H]2[C@@H](O)c1ccnc2ccc(OC)cc12 | inactive
COc1cc([C@H]2Oc3cc([C@H]4Oc5cc(O)cc(O)c5C(=O)[C@@H]4O)ccc3O[C@@H]2CO)ccc1O | inactive
C/C=C/c1ccc(O)c(OC)c1 | inactive
CCOc1ccc(NC(C)=O)cc1 | inactive
